Source: PubChem BioAssay
The list is not random: actives were taken first. Their share in the collection is about 3.6%.
LGR2 inh: blocks bursicon-induced cAMP signaling via Drosophila LGR2; HEK293 LGR2, CRE-luciferase, bursicon-stimulated, 4 h; inhibition, % at 9.99 µM; actives 0.35% (n = 380,000);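 active = drop in luminescence signal, shown as inhibition above about 50% in the replicate tests, limit read from the data, passing the limit was not always enough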;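 note: agonist challenge used bursicon conditioned medium at about half maximal strength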
HSP90 refold inh: blocks HSP90-mediated luciferase refolding in reticulocyte lysate; inhibition, % at 5.6 µM; Rabbit reticulocyte lysate, luciferase refolding luminescence, 3 h; AID 1789; actives 0.91% (n = 290,000);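 active = inhibition above the screen-wide mean plus 3 SD, computed separately per campaign, cut at about 16% in these data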;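 note: 0% = DMSO wells and 100% = 60 µM geldanamycin wells; inhibitors lower the luminescence because luciferase stays unfolded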
Mdm2 MdmX PPI: inhibitors of human Mdm2/MdmX interaction. O15151+Q00987. SaOS-2 split-luciferase Mdm2/MdmX complementation, luminescence. inhibition, % at 8 µM. actives 3% (n = 330,000). AID 485346;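 active = inhibition of at least 50% at 8 µM in the primary screen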
CF NFkB block: blocks PAF-induced NF-kB reporter in cystic fibrosis cells; KKLEB NF-kB-GFP reporter, GFP fluorescence overnight; inhibition, % at 5 µM; actives 0.86% (n = 360,000); AID 588850;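 active = at least 50% inhibition at 5 µM, scaled per plate between neutral and stimulator controls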;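 note: PAF is a Pseudomonas aeruginosa culture filtrate used as stimulus; plate controls were PAF-stimulated DMSO wells for no effect and unstimulated DMSO wells for full effect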
Peg3 prom inh-1: Peg3 promoter activity inhibition | HeLa PEG-Prom luciferase reporter, luminescence, overnight | inhibition, % at 20 µM | actives 1.7% (n = 360,000) | AID 588405;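 active = inhibition of at least 50% at 20 µM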
KKLEB cytotox: CF airway cell cytotoxicity counter-screen | KKLEB CF airway cells viability, ATPlite luminescence, overnight; hits give low values; cells stimulated with P. aeruginosa culture filtrate | activity change (cytotoxicity), % at 5 µM | actives 0.36% (n = 360,000);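 active = corrected activity change at or below -50% at 5 µM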
Mdm2 MdmX conf: human Mdm2/MdmX binding inhibition, confirmed. shares compounds with Mdm2 MdmX PPI. luminescent assay. inhibition, % at 8 µM. actives 55% (n = 10,000). AID 489028
Full FLuc ctr: counter-screen for Mdm2/MdmX inhibitors: full-length luciferase | actives 77% (n = 6,200) | inhibition, % at 8 µM | shares compounds with Mdm2 MdmX PPI | SaOS-2 full-length luciferase counterscreen, luminescence | AID 504607;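 active = mean inhibition at 8 µM reaching about 37%, which flags the compound as non-specific, limit read from the data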;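 note: p53-null SaOS-2 cells with luciferase driven by a doxycycline-inducible promoter; compound on cells about two nights before reading with doxycycline added after day one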
Peg3 prom inh-2: confirmation of Peg3 promoter inhibitors | shares compounds with Peg3 prom inh-1 | HeLa PEG-Prom luciferase reporter, luminescence, overnight | inhibition, % at 20 µM | actives 84% (n = 1,300);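 active = at 20 µM dose, 40% or more inhibition averaged across four replicates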
CF NFkB inh conf: confirmation of cystic fibrosis induced NF-kB inhibitors | AID 602472 | shares compounds with CF NFkB block | inhibition, % at 5 µM | KKLEB CF airway cells, PAF-induced NF-kB-GFP fluorescence, overnight | actives 64% (n = 1,300);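 note: stimulus PAF is a Pseudomonas aeruginosa filtrate and not platelet activating factor; plate controls were DMSO wells with stimulus for no effect and unstimulated DMSO wells for full effect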
An asterisk follows results filed as active; . = no result given. Cut-off read from the data, not from the text of the source, unless noted: active = inhibition above about 40%; inactive = the rest.

SMILES	LGR2 inh	HSP90 refold inh	Mdm2 MdmX PPI	CF NFkB block	Peg3 prom inh-1	KKLEB cytotox	Peg3 prom inh-2	others
COc1cc(CN2CC3(CCN(C(=O)c4cccnc4)CC3)c3c([nH]c4cc(OC)ccc34)[C@@H]2CO)cc(OC)c1	-12	.	.	.	.	.	.
O=C(Nc1ccccc1N1CCOCC1)c1cc(-c2ccncc2)nc2ccccc12	.	-3	55*	1	63*	-13	57*	Mdm2 MdmX conf=38;Full FLuc ctr=82*
O=C(Nc1ccc([N+](=O)[O-])cc1)Nc1ccc(Cl)cc1F	-13	-4	87*	52*	-51	-31	.	Mdm2 MdmX conf=91*;Full FLuc ctr=73*;CF NFkB inh conf=46*
O=C(C[C@@H]1C[C@H]2c3cc(NC(=O)C4CCOCC4)ccc3O[C@H]2[C@H](CO)O1)NCc1ccccc1F	-3	.	.	.	.	.	.
CC(=O)Oc1ccc(Cl)cc1/C=C/c1ccc2ccccc2n1	-77	-6	3	25	-98	-6	.
CC(=O)N(C)C[C@@H]1Oc2ncc(C#Cc3ccccc3F)cc2C(=O)N([C@@H](C)CO)C[C@@H]1C	16	.	.	.	.	.	.
CN1CCC(N(C)S(=O)(=O)c2ccc(NC(=O)COc3ccc(Br)cc3Cl)cc2)CC1	6	.	63*	10	71*	-15	71*	Mdm2 MdmX conf=56*;Full FLuc ctr=72*
NCCc1c(-c2ccccc2)n(-c2ccccc2)c2ccccc12	58*	4	61*	17	107*	-14	99*	Mdm2 MdmX conf=53*;Full FLuc ctr=71*
O=S(=O)(Nc1nc2ccccc2nc1N1CCc2ccccc2C1)c1ccc(Cl)cc1	17	-5	-40	20	-114	-3	.
CCC(=O)N1C[C@@H]2[C@H](c3ccccc31)[C@H](CO)N2C(=O)Nc1ccccc1	2	.	.	.	.	.	.
CCOC(=O)c1c(C)[nH]c(C(=O)OCC(=O)Nc2cc(C)ccc2OC)c1C	.	-4	99*	50*	30	-42	.	Mdm2 MdmX conf=6;CF NFkB inh conf=39
COc1ccc(-c2cc(C(F)(F)F)nc(S(C)(=O)=O)n2)cc1	.	7	101*	74*	100*	-37	.	Mdm2 MdmX conf=80*;Full FLuc ctr=53*;CF NFkB inh conf=58*
CCOC(=O)c1c(C)[nH]c(C)c1C(=O)CSc1nc2ccccc2c(=O)n1-c1ccc(CC)cc1	0	-1	56*	56*	44	-19	.	Mdm2 MdmX conf=37;Full FLuc ctr=96*;CF NFkB inh conf=37
CC(=O)NC(c1cc(F)c2cccnc2c1O)C1CC1 (stereo unspecified)	-1	.	30	-26	19	12	.
C[C@H]1CN([C@@H](C)CO)C(=O)c2cc(NS(=O)(=O)c3ccccc3)ccc2O[C@H]1CN(C)S(C)(=O)=O	0	.	.	.	.	.	.
Cc1cc([N+](=O)[O-])ccc1NC(=O)c1ccco1	-9	1	10	-10	2	4	.
Cc1ccc(NC(=O)/C=C/c2ccc([N+](=O)[O-])s2)cc1	-95	-2	-14	-42	-72	7	.
COc1ccc(CCNC(=O)/C=C/c2ccc3ccccc3n2)cc1OC	18	3	58*	32	-4	-13	.	Mdm2 MdmX conf=69*;Full FLuc ctr=54*
CCCN1C(=O)/C(=C/c2ccc(C)s2)SC1=Nc1ccc(OC)cc1	-7	0	10	18	14	-23	.
COc1cccc(/C=N/NC(=O)c2ccc(-c3ccccc3)cc2)c1O	.	-1	76*	2	55*	2	69*	Mdm2 MdmX conf=77*;Full FLuc ctr=23
CCOC(=O)c1sc2nc(CSc3ccccc3)nc(N3CCCN(C)CC3)c2c1C	8	3	74*	12	65*	-13	94*	Mdm2 MdmX conf=43*;Full FLuc ctr=63*
Cc1c(NC(=O)c2cc(-c3cccs3)nc3ccccc23)c(=O)n(-c2ccccc2)n1C	25	0	57*	65*	54*	-1	.	Mdm2 MdmX conf=37;CF NFkB inh conf=64*
O=c1cc(-c2ccccc2Cl)oc2c([N+](=O)[O-])c(O)cc(O)c12	70*	-4	83*	94*	98*	14	.	Mdm2 MdmX conf=76*;Full FLuc ctr=21;CF NFkB inh conf=110*
CC(C)C[C@H](CO)Nc1nc(Nc2cccc(Cl)c2)c2ncn(C(C)C)c2n1	25	.	75*	61*	37	-24	.	Mdm2 MdmX conf=65*;Full FLuc ctr=58*;CF NFkB inh conf=76*
COC(=O)c1cc(=O)n(Cc2cccs2)c(=Nc2ccc(F)cc2)s1	56*	4	50*	55*	81*	-28	.	Mdm2 MdmX conf=12;CF NFkB inh conf=-41
SMILES	LGR2 inh	HSP90 refold inh	Mdm2 MdmX PPI	CF NFkB block	Peg3 prom inh-1	KKLEB cytotox	Peg3 prom inh-2	others
CCc1nccn1C(=O)c1cnn2c(C(F)F)cc(-c3ccc(C)cc3)nc12	-11	4	61*	68*	61*	-44	93*	Mdm2 MdmX conf=19;CF NFkB inh conf=91*
O=S(=O)(N[C@@H]1CC[C@@H](CCn2cc(C3CC3)nn2)O[C@H]1CO)c1ccc(F)cc1	13	.	.	.	.	.	.
Cn1nnnc1SCc1cccc2ccccc12	-7	0	-10	10	3	6	.
CC(C)c1nc(NCCO)c(C#N)c2c1CCCC2	.	-1	53*	71*	10	-10	.	Mdm2 MdmX conf=57*;Full FLuc ctr=35;CF NFkB inh conf=55*
Brc1ccc2ncnc(NCc3ccco3)c2c1	.	4	57*	54*	-40	-8	.	Mdm2 MdmX conf=22;CF NFkB inh conf=58*
COc1ccc2c3c(n(C)c2c1)[C@H](CO)N(Cc1ccccc1)CC31CN(C(=O)C2CC2)C1	-18	.	.	.	.	.	.
COC(=O)c1ccccc1NC(=O)CC(=O)Nc1ccccc1C(=O)OC	0	1	28	-27	-14	7	.
COC(=O)c1ccc2nc(NC(=O)CCS(=O)(=O)c3ccccc3)sc2c1	-5	3	91*	58*	21	-34	.	Mdm2 MdmX conf=68*;Full FLuc ctr=27;CF NFkB inh conf=30
Nc1nc(-c2ccccc2)nc(-c2ccccc2O)n1	.	1	62*	57*	1	-14	.	Mdm2 MdmX conf=25;CF NFkB inh conf=-38
CCOC(=O)CSc1nc(C(C)C)nc2sc(C)c(C)c12	-5	2	-9	-2	-7	-10	.
CC(C)c1ccccc1NC(=O)COC(=O)c1c2c(nc3ccccc13)CCN(Cc1ccccc1)C2	19	5	53*	75*	57*	-17	.	Mdm2 MdmX conf=33;CF NFkB inh conf=73*
CC1CCN(Cc2c(C(=O)N/N=C/c3ccc(C(C)(C)C)cc3)nnn2-c2nonc2N)CC1	22	-1	50*	53*	106*	-41	.	Mdm2 MdmX conf=27;CF NFkB inh conf=63*
CO[C@H]1CN(C)C(=O)c2ccc(NC(=O)Nc3ccc(Cl)cc3)cc2OC[C@@H](C)N(C(=O)Nc2c(C)noc2C)C[C@@H]1C	8	.	.	.	.	.	.
C=CCn1c(Oc2cc(C)ccc2C)nc2c1c(=O)n(C)c(=O)n2C	24	2	14	27	-2	-14	.
